The values that follow come from PubChem BioAssay (Tox21).

Records with an inconclusive call do not appear. Activity calls are given as the source filed them. Calls follow the shape of the dose curve; as a rule, active = well fitted inhibition curve with a large enough effect in the repeat runs; inconclusive = weak or mixed curves; inactive = no such curve, though single readings can be large or run the other way. Where a SMILES comes first, the peptide text is derived from it. [ ]: non-standard residue; d: D form. pGlu = O=C1CC[C@@H](C(=O)O)N1
% is scaled to controls: 0 for no effect and ±100 for the full control effect; potency is read from the fitted curve at half-maximal effect.

Sequence of Cytochrome P450 1A2 (Homo sapiens) (P05177 whole entry, looked up): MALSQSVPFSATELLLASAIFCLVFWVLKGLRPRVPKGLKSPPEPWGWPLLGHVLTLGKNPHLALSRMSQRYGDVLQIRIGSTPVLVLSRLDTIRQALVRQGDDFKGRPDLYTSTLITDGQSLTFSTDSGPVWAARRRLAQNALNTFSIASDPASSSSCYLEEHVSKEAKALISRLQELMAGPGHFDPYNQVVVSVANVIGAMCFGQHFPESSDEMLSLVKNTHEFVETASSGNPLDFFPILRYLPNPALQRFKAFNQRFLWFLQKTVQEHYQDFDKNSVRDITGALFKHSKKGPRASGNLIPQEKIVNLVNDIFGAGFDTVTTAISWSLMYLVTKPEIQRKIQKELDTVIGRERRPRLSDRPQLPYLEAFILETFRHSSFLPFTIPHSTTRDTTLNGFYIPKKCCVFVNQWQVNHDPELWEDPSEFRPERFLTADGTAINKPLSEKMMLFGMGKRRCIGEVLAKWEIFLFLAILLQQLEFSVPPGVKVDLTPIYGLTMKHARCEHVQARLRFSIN

For the assay, the target named is Cytochrome P450 1A2 (Homo sapiens) (UniProt P05177). Description: Cytochrome P450 Family 1 Subfamily A Member 2 (CYP1A2) small molecule antagonists: luciferase reporter qHTS assay (AID 1671199). Also: nearly all actives have a fitted effect of over 50% in size. The settings on record: P450-Glo CYP1A2 enzyme, luciferin luminescence, 1 h; series mostly up to 53 µM; activity change, negative = inhibition: at the top concentration. The source says:
National Center for Advancing Translational Sciences [NCATS]
U.S. Environmental Protection Agency [EPA]
National Institutes of Environmental Health Sciences [NIEHS]
National Toxicology Program [NTP]
U.S. Food and Drug Administration [FDA]
Cytochrome P450 (CYP) enzymes are membrane-bound hemeproteins that play a key role in metabolism of drugs and xenobiotics. Evaluation of the effect of chemicals on CYP isozymes is useful to minimize the adverse drug reactions and toxicities in drug development process. Tox21 chemicals were tested for their effect on CYP enzyme activities by using P450-Glo (TM) screening systems (Promega Corporation, Madison, WI). These systems provide a luminescent method containing proluciferin substrates and are converted to luciferin products by CYP isozymes. The luciferin products formed are detected with a luciferin detection reagent, and the amount of light produced is proportional to CYP activity. P450-Glo (TM) CYP1A2 screening system (Catalog. No. V9770) was used to detect the compounds that interfere in CYP1A2 activity. The positive control compound used for CYP1A2 assay is furafylline (Sigma-Aldrich, St. Louis, MO).
Tox21 Assay Protocol Summary:
Two ul of enzyme-substrate mix was dispensed into medium binding white/solid 1536-well plates (Greiner Bio-One North America Inc., Monroe, NC) using a BioRaptr Flying Reagent Dispenser (FRD, Beckman Coulter, Brea, CA). Compounds dissolved in DMSO and positive control (furafyllline) were transferred to the assay plates at 23 nl using a Pintool station (Wako, San Diego, CA). The assay plates were incubated at room temperature for 10 min. Then 2 ul of NADPH regeneration solution was added to each well of the assay plates using an FRD and incubated at room temperature for 1 h. The reaction was stopped by adding 4 ul of detection reagent using an FRD and after 20 min incubation at room temperature the luminescence signal was measured using a ViewLux plate reader (Perkin Elmer, Shelton, CT). Data were expressed as relative luminescence units.
Consider `CCN(Cc1ccccc1)c1ccccc1`, for which the Potency is 35.1 µM (active).
For `O=C(CO)[C@@H](O)[C@H](O)[C@@H](O)CO`, the “activity change, negative = inhibition” value is 3.18% (inactive).
On to `CC(=O)N1C[C@H](O)C[C@H]1C(=O)O`, for which the “activity change, negative = inhibition” value was 14.9% (inactive).
Same read-out and setting: the value for `O=S(=O)(O)c1cc(O)c(O)c(S(=O)(=O)O)c1` was -9.79% [at 115 µM] (inactive); that for `CCOC(=O)OC(C)OC1=C(C(=O)Nc2ccccn2)N(C)S(=O)(=O)c2ccccc21` (stereo not given) was -15.2% (inactive); that for `CC(C)(C)c1ccc(-c2ccc(C(C)(C)C)cc2)cc1` was -20.5% [at 115 µM] (inactive).
Consider `CN1CC(=O)N/C1=N/C(=O)Nc1cccc(Cl)c1`, for which the Potency is 20.4 µM (active).
In the case of `O=C(O)Cc1csc(-c2ccc(Cl)cc2)n1`, the “activity change, negative = inhibition” value was 6.64% (inactive).
Still for that read-out and setting: the value for `CN1C(C)(C)CC(O)CC1(C)C` was -21.3% [at 115 µM] (inactive); that for `N[C@H](C(=O)O)[C@@H](O)c1ccc(O)c(O)c1` was 10.2% (inactive).
Still for that read-out and setting: the value for `CN1CCN(c2cc3c(nn2)Oc2ccccc2N3C)CC1` was -0.0691% [at 23.6 µM] (inactive).
Take `C=C[Si](OC(C)=O)(OC(C)=O)OC(C)=O`: the “activity change, negative = inhibition” value is -22.4% [at 115 µM] (inactive).
Still for that read-out and setting: as for `CC[C@H]1OC(=O)[C@H](C)[C@@H](O[C@H]2C[C@@](C)(OC)[C@@H](O)[C@H](C)O2)[C@H](C)[C@@H](O[C@@H]2O[C@H](C)C[C@H](N(C)C)[C@H]2O)[C@](C)(OC)C[C@@H](C)C(=O)[C@H](C)[C@@H](O)[C@]1(C)O`, the figure is -6.67% [at 115 µM] (inactive); as for `CCOc1c(N2CCOCC2)cnn(C)c1=O`, 7.8% (inactive); as for `CC1=CCC(O)(C(C)C)CC1` (stereo not given), -11.7% [at 115 µM] (inactive).
Still for that read-out and setting: as for `Nc1ccn([C@@H]2O[C@H](CO)[C@@H](O)[C@@H]2O)c(=O)n1`, the figure is -14.8% [at 115 µM] (inactive).
On to `CC(=O)c1ccccc1[N+](=O)[O-]`, for which the Potency was 39.2 µM (active).
`C[N+](C)(CCOc1ccccc1)Cc1cccs1`: the “activity change, negative = inhibition” value is -22.7% (inactive).
Still for that read-out and setting: as for `CC(CC=O)CC(C)(C)C` (stereo not given), the figure is -19.5% [at 115 µM] (inactive).
Still for that read-out and setting: as for `CC[N+](CC)(CC)CCOc1cccc(OCC[N+](CC)(CC)CC)c1OCC[N+](CC)(CC)CC`, the figure is -3.68% (inactive); as for `CC(C)(N)C#N`, -14.5% [at 115 µM] (inactive); as for `CC(=O)c1cnccn1`, -23% [at 115 µM] (inactive).
For the molecule `CCOc1ccc2nc(S(N)(=O)=O)sc2c1`, the Potency was 4.07 µM (active).
`CCN(C=O)CC`: the “activity change, negative = inhibition” value is -6.44% [at 115 µM] (inactive).
Same read-out and setting: the value for `NC(CCC(=O)O)C(=O)O` (stereo not given) was -17.8% [at 115 µM] (inactive).
The same measure, in the same setting: as for `Nc1ccncc1N`, the figure is 13.8% (inactive); as for `CN1[C@@H]2CC[C@H]1CC(OC(=O)C(O)c1ccccc1)C2` (stereo not given in full), -1.68% (inactive); as for `C[N+]1(C)[C@@H]2CC(OC(=O)[C@H](CO)c3ccccc3)C[C@H]1[C@@H]1O[C@@H]12` (stereo not given in full), -7.21% (inactive).
On the same count and under the same terms, the value for `CCC(=O)OCc1ccccc1` was -10% [at 115 µM] (inactive).
On to `CCCCCCCCN1CCCC1=O`, for which the Potency was 39.9 µM (active).
On the same count and under the same terms, the value for `CCCCCCCCCCCCCCC(=O)O` was 35.7 µM (active).
With `C[C@H]1C[C@H]2[C@@H]3CCC4=CC(=O)C=C[C@]4(C)[C@H]3C(=O)C[C@]2(C)[C@@]1(O)C(=O)CO`, the Potency is 27.5 µM (active).
On the same count and under the same terms, the value for `Cc1ccc(C(=O)c2ccccc2)cc1` was 31.7 µM (active).
In the case of `CNCCO`, the “activity change, negative = inhibition” value is -5.84% [at 115 µM] (inactive).
On the same count and under the same terms, as for `CCNC(=O)[C@@H]1CCCN1C(=O)[C@H](CCCN=C(N)N)NC(=O)[C@H](CC(C)C)NC(=O)CNC(=O)[C@H](Cc1ccc(O)cc1)NC(=O)[C@H](CO)NC(=O)[C@H](Cc1c[nH]c2ccccc12)NC(=O)[C@H](Cc1cnc[nH]1)NC(=O)[C@@H]1CCC(=O)N1` ([pGlu]HWSYGLRP-NHEt), the figure is 7.66% (inactive).
On the same count and under the same terms, the value for `Cc1ccnc(NS(=O)(=O)c2ccc(N)cc2)n1` was 1.25% (inactive); that for `CCO[Si](OCC)(OCC)c1ccccc1` was -8.36% [at 115 µM] (inactive).
Same read-out and setting: as for `Clc1cc(Cl)cc(Cl)c1`, the figure is -7.59% [at 115 µM] (inactive).
`COCCOCC(OC)OC`: the “activity change, negative = inhibition” value is 3.59% (inactive).
For `Nc1ccn([C@@H]2O[C@H](CO)[C@@H](O)C2(F)F)c(=O)n1`, the “activity change, negative = inhibition” value was 12.8% (inactive).
